A short description of assay [1]: GPR55 agonists via beta-arrestin recruitment, primary screen, imaging, U2OS cells, beta-arrestin-GFP redistribution (AID 1961).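 For activation: plate controls were DMSO negative control for no effect and LPI positive control for full effect.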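 Note: U2OS osteosarcoma cells stably expressing GPR55 and beta-arrestin-GFP.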 The conditions noted are these: measured here: cytotoxicity, cells analyzed, at 10 µM. In general terms: Arrestin recruitment assays detect the binding of arrestin to an activated receptor.
The target of assay [2] is G-protein coupled receptor 55 (Homo sapiens) (UniProt Q9Y2T6). The assay is described as above. The settings on record: at 10 µM, stronger effect = higher value.
Chain of G-protein coupled receptor 55 (Homo sapiens) (Q9Y2T6 whole entry, looked up): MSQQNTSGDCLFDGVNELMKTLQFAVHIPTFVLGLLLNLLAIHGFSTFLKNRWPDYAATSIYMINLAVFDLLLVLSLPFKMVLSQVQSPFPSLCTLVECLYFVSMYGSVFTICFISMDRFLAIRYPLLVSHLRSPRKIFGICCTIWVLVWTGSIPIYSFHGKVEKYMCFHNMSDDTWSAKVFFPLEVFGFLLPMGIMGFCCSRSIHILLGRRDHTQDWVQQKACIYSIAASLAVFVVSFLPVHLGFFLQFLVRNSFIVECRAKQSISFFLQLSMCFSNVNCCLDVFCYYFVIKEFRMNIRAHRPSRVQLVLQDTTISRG

Hit rate of the full screen: of about 290,000 compounds, about 140 (0.048%) were called active.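 Rule for the calls: active = activation above 40% with more than 50 cells counted in the well; inconclusive = wells holding fewer than 50 cells, flagged as toxic or sparse; inactive = the rest.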 The entries come from a sample that favours actives as a whole.

Consider `CN1/C(=C\C=C2C(=O)NC(=O)NC2=O)C(C)(C)c2ccccc21`, for which the cell count in assay [1] was found to be 294 cells. Besides, the activation in assay [2] was 0.4% (inactive).

In assay [1], `CN1/C(=C\C=C2C(=O)NC(=S)NC2=O)C(C)(C)c2ccccc21` yielded a cell count of 268 cells. For the same molecule, the activation in assay [2] is 57.7% (active).

`N[C@@H](Cc1c[nH]c2ccccc12)c1nnc(SCc2ccc(Cl)cc2)o1` showed a cell count in assay [1] of 304 cells. Further, the activation in assay [2] is 0.1% (inactive).

The molecule `CC(=Nc1ccccc1N)c1c(O)n(C)c(=O)[nH]c1=O` returned a cell count in assay [1] of 323 cells. Moreover, the activation in assay [2] is 0.7% (inactive).

Take `CN1/C(=C\C=Nc2ccccc2)C(C)(C)c2ccccc21`: the cell count in assay [1] is 360 cells. For the same molecule, in assay [2], the activation is -0.1% (inactive).

The record behind these values is PubChem BioAssay AID1961 (Sanford-Burnham Center for Chemical Genomics, 2009).
